Results: article PMC4336329 (PLoS ONE, 2015)
About 2,200 (0.71%) of roughly 310,000 compounds showed an effect of 50% or more. The effect is printed as a negative number. Only a selection was taken, and strong results are over-represented in it overall.

What follows are molecules tested against human ether-à-go-go-related gene (hERG) potassium channel (human, UniProt Q12809) (assay: primary screen, population patch clamp on CHO cells stably expressing hERG; higher = less effect of the substance).
Chain of human ether-à-go-go-related gene (hERG) potassium channel (Q12809 whole entry, looked up): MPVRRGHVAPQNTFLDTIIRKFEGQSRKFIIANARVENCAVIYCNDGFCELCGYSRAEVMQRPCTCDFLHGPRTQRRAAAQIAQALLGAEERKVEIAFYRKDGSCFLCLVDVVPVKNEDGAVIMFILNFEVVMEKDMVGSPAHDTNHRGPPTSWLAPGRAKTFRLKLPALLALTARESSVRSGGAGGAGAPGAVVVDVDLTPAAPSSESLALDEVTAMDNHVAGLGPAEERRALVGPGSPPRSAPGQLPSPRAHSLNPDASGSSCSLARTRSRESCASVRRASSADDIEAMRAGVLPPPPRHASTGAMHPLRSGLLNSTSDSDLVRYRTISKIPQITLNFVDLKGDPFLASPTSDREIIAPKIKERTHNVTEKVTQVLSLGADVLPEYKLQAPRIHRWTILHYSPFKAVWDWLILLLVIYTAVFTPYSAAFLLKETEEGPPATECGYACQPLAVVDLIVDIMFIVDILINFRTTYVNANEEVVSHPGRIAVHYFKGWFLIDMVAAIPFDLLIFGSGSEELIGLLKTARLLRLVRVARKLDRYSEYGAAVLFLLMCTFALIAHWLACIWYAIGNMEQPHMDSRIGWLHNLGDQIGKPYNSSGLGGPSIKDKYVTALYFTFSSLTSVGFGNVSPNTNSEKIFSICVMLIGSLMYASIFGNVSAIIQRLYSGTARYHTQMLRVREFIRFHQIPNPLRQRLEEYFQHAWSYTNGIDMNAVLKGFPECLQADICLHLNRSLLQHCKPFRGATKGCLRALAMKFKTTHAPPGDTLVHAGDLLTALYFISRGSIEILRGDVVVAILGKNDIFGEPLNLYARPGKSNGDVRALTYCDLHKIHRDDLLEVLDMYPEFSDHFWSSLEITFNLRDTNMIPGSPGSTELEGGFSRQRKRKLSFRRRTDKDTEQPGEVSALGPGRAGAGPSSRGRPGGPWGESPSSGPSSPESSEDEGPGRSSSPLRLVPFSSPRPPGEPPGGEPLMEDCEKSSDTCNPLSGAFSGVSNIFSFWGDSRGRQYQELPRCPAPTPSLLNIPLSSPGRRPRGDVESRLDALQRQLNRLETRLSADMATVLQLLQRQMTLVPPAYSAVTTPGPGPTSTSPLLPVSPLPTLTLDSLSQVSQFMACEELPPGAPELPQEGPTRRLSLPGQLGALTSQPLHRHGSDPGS

SMILES | hERG current change (%, negative = inhibition) at 1uM [%]
COc1ccc(S(=O)(=O)NCC(c2cccnc2)N2CCN(Cc3ccccc3)CC2)cc1 (stereo not drawn) | -26.7
Cc1ccc(C(=O)N/C(=C\c2ccc(C(C)C)cc2)C(=O)NCCCN2CCOCC2)cc1 | -61.4
COc1nc2ccccc2c(=O)n1-c1ccc(C)cc1 | 7.4
O=C(Cc1ccc(Cl)cc1)N1CCN(C(=O)c2ccco2)CC1 | 4.2
Nc1ccc(C(=O)NCc2ccccc2)cc1 | 8.94
CCCCCCCn1c2c(c(=N)c3ccccc31)CCC2.I | -89.6
CCC(C)(C)n1nnnc1C(c1ccc2ncccc2c1)N1CCN2CCCC2C1 (stereo not drawn) | 8.16
CC1CCCN(CC(O)COc2ccc(-c3ccccc3)cc2)C1 (stereo not drawn) | -57.8
O=C(CN1CCN(Cc2ccccc2)CC1)Nc1ccc(Cl)cn1 | -70
Cc1ccc2nc(N3CCN(C(=O)c4cccs4)CC3)c(C#N)cc2c1 | -51.3
O=C(/C=C/c1ccc(F)cc1)N1CCN(c2ncccn2)CC1 | 18.1
Cn1ccnc1SCC(=O)Nc1cc(C(F)(F)F)ccc1N1CCOCC1 | -0.591
Cc1cccc(C(=O)NC(=S)Nc2ccccc2C(=O)O)c1 | 6.08
C=CCn1c(SCC(=O)N(CC)C2CCS(=O)(=O)C2)nc2cc(C(=O)O)ccc2c1=O (stereo not drawn) | 16.4
CC1=NNC(=O)C1CCC(=O)N/N=C/c1ccc(Cl)cc1Cl (stereo not drawn) | 12.6
COCCNC(=S)NC1CC2CCCC(C1)N2Cc1cccs1 (stereo not drawn) | -1.25
CC(C)CCN1CCN(Cc2ccc3nsnc3c2)CC1CCO (stereo not drawn) | -21.3
CCOC(=O)c1ccc(NC(=S)N(CCCN2CCN(CC)CC2)Cc2cccs2)cc1 | -40.2
COc1ccc(N2CCN(CCC(=O)c3ccc4ccccc4c3)CC2)cc1 | 11.4
CC(C)C(=O)NC(NC(=S)Nc1ccc(S(N)(=O)=O)cc1)C(Cl)(Cl)Cl (stereo not drawn) | 12.7
CCCCn1c(N)c(N(CC)C(=O)c2ccccc2F)c(=O)[nH]c1=O | 19.7

SMILES | hERG current change (%, negative = inhibition) at 1uM [%]
CN1C(=O)c2oc3ccccc3c(=O)c2C1c1ccncc1 (stereo not drawn) | 5.81
Cc1ccc(S(=O)(=O)N2CCC(=O)N(CCOCc3cccc(F)c3)CC2)cc1 | 7.15
CCCCCCCCCCCCCCCC[n+]1cccc2ccccc21.[I-] | -23
COc1cccc(Nc2nc(Nc3ccc(Cl)c(C(=O)O)c3)nc(C)c2[N+](=O)[O-])c1 | 9.52
Cc1sc2nc(NCCO)[nH]c(=O)c2c1C | 14.6
CC(C)(C)NC(=O)C(c1ccco1)N(Cc1ccc(F)cc1)C(=O)c1snc(C(N)=O)c1N (stereo not drawn) | -6.09
O=C(Cn1cnc2cc([N+](=O)[O-])ccc2c1=O)Nc1ccccc1Cl | 6.18
CSCCCN1CCC(n2nccc2NC(=O)CCCc2ccccc2)CC1 | -28.5
O=C(CCn1c(=O)sc2ccccc21)Nc1ccon1 | 4.85
CN(C)c1ccc(CNS(=O)(=O)c2csc(C(N)=O)c2)cc1 | 13
COc1cc(C2C(C#N)=C(N)Oc3n[nH]c(C)c32)cc2c1OCO2 (stereo not drawn) | -3.12
CCOc1ccccc1CN1CCN(Cc2ccon2)CC1CCO (stereo not drawn) | -7.08
CC/C(=N/Nc1ccccc1)c1cnnc(-c2ccccc2)n1 | 0.406
Cc1sc2ncnc(NCC3(N4CCOCC4)CCCCC3)c2c1C | -23
COc1ccc(CN2CCC(C(=O)Nc3ccc(Oc4ccccc4)nc3)CC2)cc1F | -37.8
CCC(C)(C)NC(=O)CN(C(=O)c1snc(C(N)=O)c1N)c1ccc2c(c1)OCO2 | 3.43
COCCCNCCCCOc1ccc(Br)cc1Cl.O=C(O)C(=O)O | -61.5
COc1ccc(S(=O)(=O)Nc2ccc(NC(C)=O)cc2)cc1Cl | 10.3
CCc1nc(SCC(=O)c2ccc(Cl)s2)c2oc3ccccc3c2n1 | 9.25
Cc1ccc(-c2cn(-c3ccc(OC(F)F)cc3)c3[n+]2CCCCC3)cc1.[Br-] | -13.3
COC(=O)c1ccc(CN2CCCC(C(=O)c3cc(F)ccc3OC)C2)cc1 (stereo not drawn) | -8.3

SMILES | hERG current change (%, negative = inhibition) at 1uM [%]
CCc1ccc(-n2nnnc2SCC(=O)Nc2ccc(NC(C)=O)cc2)cc1 | 20.4
CCCCn1c(O)c(C(CC)=Nc2ccc(OC)cc2OC)c(=O)[nH]c1=O | 4.73
CCOC(=O)c1c(NC(=O)c2ccccc2C(=O)O)sc2c1CCCC2 | 16.3
Cc1ncc(CSc2ccc(Cl)cc2)c(CO)c1O | 12.9
O=C(O)C(=O)O.OC(COCc1ccc(Cl)cc1)CN1CC=C(c2ccccc2)CC1 (stereo not drawn) | -84.2
CCCNC(=O)CCC(NS(=O)(=O)c1ccc(C)cc1)C(=O)NCCC (stereo not drawn) | 7.66
O=C(CCCN1CCC(NC(=O)c2ccccc2)CC1)c1ccc(Cl)cc1 | -59.5
O=C(OCC(=O)N1CCOCC1)c1cnc(Cl)c(Cl)c1 | -0.0536
Cc1cc(NC(=O)CCC(=O)N(c2cccnc2)C(C(=O)NC2CCCC2)c2ccccc2F)no1 (stereo not drawn) | 8.56
Cc1ccc(C2CCN(C(=O)Nc3ccccc3)C2)cc1 (stereo not drawn) | 11.5
COc1ccccc1C(=O)Nc1ccnn1C1CCN(C/C=C/c2ccc(F)cc2)CC1 | -86.9
CC(C)=CCCC(C)CN1CCC(n2nccc2NC(=O)C2CCCC2)CC1 (stereo not drawn) | -50.3
Cc1ccc(NC(=O)CN(C)C(=O)Cn2c(=O)oc3ccccc32)cc1 | 7.84
CCc1noc(C)c1C(=O)NNC(=O)c1cc(OC)cc(OC)c1 | 9.15
O=C(CSc1nnc(-c2ccc(Cl)cc2)n1Cc1ccco1)NCc1ccc2c(c1)OCO2 | -51.6
O=C(/C=C/c1ccccc1O)c1ccc(Cl)cc1 | 9.95
COc1cccc(N2CCN(CC(=O)C34CC5CC(CC(C5)C3)C4)CC2)c1 | 14
O=C(CN1CCN(Cc2ccc(Cl)cc2)C1=O)NCCCN1CCN(c2ccc(F)cc2)CC1 | -36.8
COc1ccc(-c2cc(-c3ccc(C)cc3)nc(SCc3nnc(-c4ccccc4)o3)c2C#N)cc1OC | 8.98
Cc1cccc(CSc2ccc3nnc(-c4cccnc4)n3n2)c1 | -16
O=C(NCCCn1ccnc1)/C(=C\c1ccc(Br)cc1)NC(=O)c1ccccc1 | -82.1

SMILES | hERG current change (%, negative = inhibition) at 1uM [%]
COc1cccc(C(=O)NCCCNC(=O)c2cccc(OC)c2)c1 | 12.4
CCOCCCn1c(=N)c(S(=O)(=O)c2ccccc2)cc2c(=O)n3cc(C)ccc3nc21 | 11.3
COc1ccc(C(=O)C2CCCN(Cc3nc4ccccc4nc3C)C2)cc1OC (stereo not drawn) | -83.3
Cc1ccc(C(=O)N/C(=C\c2cn(C)c3ccccc23)C(=O)NCCCn2ccnc2)cc1 | 13.5
Cc1ccc(-n2cccn2)c([C@@H]2C[C@H]3CN(C)C(=O)[C@]34CCCN24)c1 | -15
NC(=O)CSc1nc(-c2ccccc2)c(-c2ccccc2)o1 | 8.48
CC(=O)Nc1ccc(S(=O)(=O)N2CCN(C34CC5CC(CC(C5)C3)C4)CC2)cc1 | 3.31
Cc1cc(C)cc(NC(=S)NC2CC3CCCC(C2)N3C2CC2)c1 (stereo not drawn) | -32
O=C(Nc1nc(-c2cccs2)cs1)c1ccc(Cl)s1 | -6.43
Cc1oc(C(C)(C)C)cc1C(=O)Nc1ccc(N2CCOCC2)cc1 | 4.63
Cc1oc(-c2ccc(Cl)cc2)nc1CN1CCCC(C(=O)N2CCN(C(=O)c3ccco3)CC2)C1 (stereo not drawn) | -75.1
O=C(CCn1c(=O)c2sccc2n(Cc2cc(=O)n3ccccc3n2)c1=O)NCc1ccco1 | -25.1
O=S(=O)(NCCN1CCCC1)c1ccc(Br)cc1 | 3.89
Fc1ccc(-c2nc3c(-c4ccc(F)cc4)cnn3cc2CCN2CCOCC2)cc1 | -3.19
O=C(N/C(=C/c1cccs1)C(=O)N1CCCC1)c1ccccc1 | 14.4
CC1(C)CN(c2ccc(C(=O)c3ccccc3)cc2)C1=O | 6.95
O=C(C1CC(=O)N(c2ccc(F)cc2)C1)N1CCN(c2ccccc2)CC1 (stereo not drawn) | -13.6
CCC(=O)N1CCN(CCN=CC2=C(O)CC(c3ccc(OC)cc3)CC2=O)CC1 (stereo not drawn) | 8.12
